Experimental data: PMC4242493, “Sequence specificity incompletely defines the genome-wide occupancy of Myc”
The full ranking holds about 33,000 sequences; the median of “normalized occupancy” is about 0.075, and the highest 2% start at about 0.095. The list comes from a sample in which the highest values are over-represented; it also holds similar and randomly drawn sequences.

These sequences were tested against MaxL homodimer (Homo sapiens, UniProt P61244 1-160) (assay: universal protein-binding microarray (PBM); PBS-based mixture, 10 nM His-tagged protein dimer, 2% milk, 200 ng/uL BSA, 50 ng/uL salmon testes DNA, 0.02% TX-100; detection with Alexa 488 anti-His antibody;; high values mean tight binding). Details: protein: recombinant; tags: C-terminal His-tag (pET21a); chain copies: 2; dsDNA, one strand shown.
MaxL homodimer, sequence (P61244 whole entry): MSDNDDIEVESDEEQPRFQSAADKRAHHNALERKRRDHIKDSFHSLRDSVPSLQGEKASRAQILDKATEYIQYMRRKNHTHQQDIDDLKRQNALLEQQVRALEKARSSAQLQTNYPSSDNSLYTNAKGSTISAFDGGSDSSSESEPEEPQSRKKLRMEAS
How it was run: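 Agilent 4 x 44 K arrays carrying the 'all 10-mer' universal design were incubated with His-tagged protein dimer at 10 nM. Protein that bound was tagged using fluorophore-conjugated anti-His antibody at 10 ng/μL, and a GenePix 4400A scanned the arrays to give an intensity for every 8-mer. Each binding occupancy value expresses an intensity relative to the top-ranked intensity.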

Sequence	binding signal [normalized occupancy]
CACGTGTC	0.574
ATGATGGC	0.0855
ACATCGTA	0.0832
AGGAGACA	0.084
CGGTACAC	0.0815
CATGTGGG	0.144
AGTTCTAA	0.0746
CAATGCAC	0.0848
AGGCGTTC	0.0755
TGCTAGCA	0.0864
ACGTAGGC	0.0765
GGCATCAC	0.0813
AACCCGTG	0.0816
CTGTGGAC	0.0726
GACGCTGC	0.0724
AACGCCTG	0.0733
ACATAGAA	0.0839
ACGTGCTC	0.108
CCACGTTC	0.0913
ACGCGTGA	0.114
ACCCCCCC	0.0963
ATCTAGTG	0.078
AAAATCTC	0.0762
AAAATTAG	0.0735
CAGCAATG	0.082

Sequence	binding signal [normalized occupancy]
TCATGGGA	0.0807
CCACGAGG	0.182
CGTGTTCA	0.1
GGTTCTAC	0.0735
ACAACACG	0.0955
CGCAATCC	0.0789
AGCCACGG	0.0742
AGACGTGG	0.0819
AAGTGTAA	0.0802
GTTGAAGA	0.082
GACACGCC	0.0849
CCCATGGC	0.0849
ATCATGTG	0.137
CTCCCTCC	0.0789
AGCATAAC	0.0787
CAACCTAA	0.0744
CGAATAGA	0.0736
CCAAGCTA	0.0731
TACATACA	0.092
ATCCAGAG	0.0719
AAGTGTAT	0.0806
GCATTAGC	0.0727
CTGTGTGA	0.0738
GTTGTTTA	0.0784
AATGCGAG	0.0746

Sequence	binding signal [normalized occupancy]
CCGTGGCG	0.0765
CGTGTGCC	0.0918
CACGCGGG	0.145
CCATGGCC	0.0766
ATCGCAAT	0.0728
CCTCGTGC	0.133
CACGCCTG	0.0966
AACGTTAG	0.0732
ATGTTGTG	0.0817
AACACGTA	0.083
CATGACCG	0.0795
GTGAGGGA	0.0752
AAAGCATA	0.0783
ACAACATC	0.0778
ACGGCGTC	0.0722
AACATATA	0.0841
AAATGCGC	0.0749
CACGCTAA	0.0891
AATGCGCG	0.0754
CCAGGGGA	0.0742
AAATGTAT	0.0812
CCCATACA	0.0836
CGTGCGTC	0.0896
AAATGTGG	0.088
GTTGCCCA	0.0762

Sequence	binding signal [normalized occupancy]
AACAGCGA	0.0748
ATAGCGTA	0.0819
ACATGAGA	0.0971
GACGGTCA	0.0718
CATGCTTA	0.104
AAGCATCA	0.076
CCAGTTGC	0.0718
TCACTTAA	0.078
AGTGGGTG	0.0863
CCCTGGAA	0.0745
ATTCGAGG	0.0723
CCGTGCGC	0.0813
AATTGCCA	0.0744
CGACGTGA	0.0883
CCTGCACG	0.0845
CCGTGGGA	0.0775
GAGACATC	0.0756
CTGCTCTC	0.0736
AACATGGT	0.0843
ACACACGC	0.103
AACGCATT	0.0767
ACACGCGG	0.143
AGCATCCT	0.0767
ACGCTGAC	0.0735
AACGTGTG	0.108

Sequence	binding signal [normalized occupancy]
ATTACCTA	0.0784
CAGGGGGA	0.0851
CATTAAGA	0.0765
AGCGTGCA	0.108
ACCTGGCT	0.0765
AATCACTA	0.0729
AATGCTTA	0.0806
ATTGTTAA	0.0765
ACCATGTG	0.225
AACGAGAC	0.075
AAACACAG	0.0769
AAGGTGCG	0.077
AAGTGATT	0.0761
ACCTCTAT	0.0776
AGATGTGG	0.0868
CACATGCG	0.159
AACGTGGG	0.114
AACATGTG	0.184
ATAACATG	0.0981
TATGCACA	0.0883
CCATGATA	0.0845
ACGTGGGC	0.1
ATGACATG	0.0993
ATTCATAA	0.0836
GACGTGCA	0.0797

Sequence	binding signal [normalized occupancy]
CTATGGCA	0.0779
CGTGGGAC	0.096
CCATTCAA	0.0785
CTGACCTC	0.0774
CACGCTAC	0.0972
GCATGCGA	0.119
GATGTACA	0.0827
CTAGCACA	0.0827
GAGCACGC	0.094
CACGCACG	0.096
CTCTATTA	0.0807
GAACATTA	0.0812
CGCACGAA	0.0816
CACACCCA	0.0877
CAAGCATA	0.0775
ATGATGCG	0.0869
ACCCCATC	0.0823
AGATTATC	0.0807
ACTAGTTA	0.0749
AATCTTCA	0.072
GAAGTGCA	0.0728
CGCATTCA	0.0752
CAACGCTA	0.0734
ACGTGACC	0.103
AGGTGACG	0.075

Sequence	binding signal [normalized occupancy]
ACAGGGAG	0.0726
AGCCCTTG	0.0731
TAGAGCTA	0.0719
TGCGTGAA	0.0808
CCCTTGCA	0.0735
AAGGTGTC	0.0775
ACAACATA	0.0833
GCACGTCC	0.0788
CCATGACC	0.0831
CCCATACC	0.0872
ATATGTTC	0.0831
CATACGGG	0.0812
CGCATGTC	0.105
AGTCACGA	0.0912
GAAATCAA	0.075
ATGTTTGG	0.0806
GTATGTTA	0.0849
CACGCACC	0.0913
AGCACGAG	0.0964
ACCCACCA	0.088
CAAACGTC	0.0739
AACCCATT	0.0783
GGCATTAC	0.0758
ATCTATTG	0.078
CACGAATG	0.0777

Sequence	binding signal [normalized occupancy]
CGGGTGCA	0.0755
AGATGCTG	0.078
CAGCATGG	0.13
GGAGACAA	0.0754
CGCGTGAA	0.105
AAACAACG	0.079
CCACCGAA	0.0733
ACACCTGT	0.0912
CACGCGTG	0.17
AGCTGTTA	0.0759
GCATGCAC	0.11
AGTATGAG	0.0766
ATGACATC	0.0827
CAGGCATC	0.0725
GCACGTGC	0.834
AATCATCC	0.083
GGTGCGGA	0.0762
ACAGGTGA	0.084
CAATAACA	0.0785
CCCGTGAC	0.0826
GGATCGGA	0.0725
CAAATGCA	0.0784
GTATATCA	0.0787
ACGTGCGC	0.113
AAGCGTGT	0.0967

Sequence	binding signal [normalized occupancy]
GTGTGGTA	0.0868
GCGCATGA	0.0897
ACTTGACG	0.0741
TGCATACA	0.085
ACTTGGTA	0.0735
AAGCATAA	0.0767
ATAATGTG	0.095
ATCACGTC	0.0875
ACCACATG	0.192
GACGTGAA	0.0766
ATGGCTCA	0.0798
GGAGAAGA	0.0765
GATGACTA	0.0757
CAATGAGC	0.074
ACGTGTGA	0.105
AGCATTTC	0.0792
ACCCACGC	0.105
ACGAAAGC	0.0763
AACAAACC	0.074
TCATGCCA	0.0861
CATCACGC	0.0961
CACCTGTC	0.0839
